The values that follow come from PubChem BioAssay.

Active and inactive are the calls of the source.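 The calls were made as follows: active = compounds killing one labelled cell type while sparing the other, by normalised counts and ratio limits, not self-fluorescent; inactive = the rest.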

The nature of the assay: EMT-state selective cytotoxicity in co-culture – imaging, PC-3E GFP, TEM4-18 mCherry, primary screen (AID 1345086).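 As to all read-outs here: cells exposed to compound for 72 h before imaging.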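 As to red/green cell ratio (normalised): normalised mesenchymal count divided by normalised epithelial count so high means epithelial killing.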 Particulars: PC-3E GFP / TEM4-18 mCherry co-culture, imaging cell counts, at 1 µM; for red/green cell ratio (normalised): actives lie on both sides, counts scaled to control wells, 1 = unselective.
[1] abbreviates: measured here: epithelial PC-3E GFP cell survival.
[2] abbreviates: measured here: mesenchymal TEM4-18 mCherry cell survival.

For the compound `Oc1ccc2c(c1)OCC1(O)Cc3cc(O)c(O)cc3C21` (configuration not stated), the red/green cell ratio (normalised) is 1.17 (inactive). In addition, the normalised cell number under setting [1] worked out at 1.12. Besides, under setting [2], the normalised cell number amounted to 1.31.

For `Cc1cn(CC(=O)O)c(=O)[nH]c1=O`, the red/green cell ratio (normalised) was 0.86 (inactive). The compound also displayed a normalised cell number under setting [1] of 1.15. Under setting [2], this compound displayed a normalised cell number of 0.99.

Regarding `CC#C[C@]1(O)CCC2C3CCC4=CC(=O)CCC4=C3[C@@H](c3ccc(N(C)C)cc3)C[C@@]21C` (some centres not stated), the red/green cell ratio (normalised) is 1 (inactive). Further, the normalised cell number under setting [1] came out at 1.09. The compound also gave a normalised cell number under setting [2] of 1.09.

As for `COc1cccc2c1C(=O)OCc1cc(C)cc(O)c1O2`, the red/green cell ratio (normalised) was 0.9 (inactive). Under setting [1], the normalised cell number came out at 1.17. Further, the normalised cell number under setting [2] worked out at 1.05.

Regarding `CC1=C2[C@](C)(C=CC1=O)C[C@H](O)[C@H]1[C@H](C)C(=O)O[C@]21C`, the red/green cell ratio (normalised) is 1.06 (inactive). In addition, the normalised cell number under setting [1] was found to be 1.09. Besides, the normalised cell number under setting [2] came to 1.15.

For the compound `COC(=O)[C@@]12Oc3ccc(-c4ccc5c(c4O)C(O)=C4C(=O)C[C@H](C)[C@H](O)[C@]4(C(=O)OC)O5)c(O)c3C(O)=C1C(=O)C[C@H](C)[C@@H]2O`, the red/green cell ratio (normalised) is 1.15 (inactive). Under setting [1], the normalised cell number amounted to 0.96. Under setting [2], this compound returned a normalised cell number of 1.1.

As to `COc1c(N2CC[C@@H](CN)C2)c(F)cc2c(=O)c(C(=O)O)cn(CCCN3C(=O)c4ccccc4C3=O)c12`, the red/green cell ratio (normalised) was 1.07 (inactive). The same compound displayed a normalised cell number under setting [1] of 1.03. Under setting [2], this compound gave a normalised cell number of 1.1.

Turning to `COC(=O)/C=C/C(C)=C/C=C/C(C)=C/C=C/C=C(C)/C=C/C=C(C)/C=C/C(=O)O`, the red/green cell ratio (normalised) is 0.81 (inactive). Under setting [1], the normalised cell number came out at 1.29. This compound also gave a normalised cell number under setting [2] of 1.05.

Take `COC1=CC(=O)C(C)=C(C[C@@H](C)O)C1=O`: the red/green cell ratio (normalised) was 1.12 (inactive). Also, under setting [1], the normalised cell number came out at 0.99. This compound showed a normalised cell number under setting [2] of 1.11.

In the case of `C=CC(C)(C)c1[nH]c2ccccc2c1C1=C(OC)C(=O)C(c2c(C(C)(C)C=C)[nH]c3ccccc23)=C(OC)C1=O`, the red/green cell ratio (normalised) is 0.88 (inactive). Under setting [1], the normalised cell number was 1.23. In addition, the normalised cell number under setting [2] was 1.08.

With `O=C(O)C1CCN(C(=O)OCc2ccccc2)CC1`, the red/green cell ratio (normalised) was 1.04 (inactive). The same compound gave a normalised cell number under setting [1] of 0.9. For the same compound, under setting [2], the normalised cell number was found to be 0.94.

Consider `CC[C@H](O)c1oc(=O)cc(OC)c1C`, for which the red/green cell ratio (normalised) was 0.96 (inactive). The normalised cell number under setting [1] came out at 1.01. The compound further had a normalised cell number under setting [2] of 0.97.

Regarding `COC(=O)CCC(=O)NC(=O)Cc1ccccc1`, the red/green cell ratio (normalised) is 0.93 (inactive). Under setting [1], this compound displayed a normalised cell number of 1.16. This compound also had a normalised cell number under setting [2] of 1.08.

Take `O=C1CC(c2ccc(O)cc2)Oc2ccccc21` (configuration not stated): the red/green cell ratio (normalised) was 1.07 (inactive). Further, the normalised cell number under setting [1] turned out to be 1.01. Also, the normalised cell number under setting [2] turned out to be 1.08.

For `O=C1Cc2cc(O)ccc2O1`, the red/green cell ratio (normalised) is 1.26 (inactive). This compound also registered a normalised cell number under setting [1] of 0.91. Besides, under setting [2], the normalised cell number turned out to be 1.14.

Regarding `COC(=O)[C@@H]1C(O)CC[C@H]2CN3CCc4c([nH]c5ccccc45)[C@@H]3C[C@@H]21` (some centres not stated), the red/green cell ratio (normalised) is 1.2 (inactive). Under setting [1], the normalised cell number turned out to be 0.88. For the same compound, the normalised cell number under setting [2] was 1.07.

`COC1C(O)C(O)C(O)[C@@H](O)C1O` (some centres not stated): the red/green cell ratio (normalised) was 1.11 (inactive). Also, under setting [1], the normalised cell number was 0.95. Under setting [2], this compound displayed a normalised cell number of 1.05.

Regarding `CN(C(=O)Cc1ccccc1)C1C(O[C@@H]2OC(COS(=O)(=O)O)C(NC(=O)Cc3ccccc3)[C@H](OS(=O)(=O)O)[C@H]2OS(=O)(=O)O)OC2C[C@@H](NC(=O)Cc3ccccc3)[C@@H](OC3C(NC(=O)Cc4ccccc4)C[C@@H](NC(=O)Cc4ccccc4)[C@H](OS(=O)(=O)O)[C@H]3OS(=O)(=O)O)OC2C1OS(=O)(=O)O` (some centres not stated), the red/green cell ratio (normalised) was 0.95 (inactive). Besides, under setting [1], the normalised cell number came to 1.04. Under setting [2], this compound gave a normalised cell number of 0.99.

Regarding `COC(=O)[C@@H](C)Oc1ccc(O)cc1`, the red/green cell ratio (normalised) was 1.27 (inactive). The compound also yielded a normalised cell number under setting [1] of 0.93. The same compound displayed a normalised cell number under setting [2] of 1.18.

With `CC(C)CCCC(C)[C@H]1CCC2C3C=CC4=CC(=O)CC[C@]4(C)C3CC[C@@]21C` (some centres not stated), the red/green cell ratio (normalised) was 0.99 (inactive). This compound also came in with a normalised cell number under setting [1] of 0.94. Also, the normalised cell number under setting [2] was 0.93.

Regarding `COc1cc([C@@H]2c3cc4c(cc3[C@H](O)C3COC(=O)[C@H]32)OCO4)cc(OC)c1OC` (some centres not stated), the red/green cell ratio (normalised) is 1.4 (inactive). Also, the normalised cell number under setting [1] is 0.16. The compound further registered a normalised cell number under setting [2] of 0.22.

`C[C@@H]1CC[C@@]2(OC1)O[C@H]1CC3C4CC[C@H]5C[C@@H](O)CC[C@]5(C)C4CC[C@]3(C)[C@H]1[C@@H]2C` (some centres not stated): the red/green cell ratio (normalised) is 0.88 (inactive). Under setting [1], this compound returned a normalised cell number of 1.17. This compound came in with a normalised cell number under setting [2] of 1.03.

Take `COC1=CC[C@@]2(C)[C@@](O)(CC[C@H]3Cc4c([nH]c5ccccc45)[C@@]32C)[C@@]12CC(=O)[C@](O)(C(C)(C)OC(C)=O)O2`: the red/green cell ratio (normalised) was 0.97 (inactive). Moreover, under setting [1], the normalised cell number came out at 1.15. Under setting [2], the normalised cell number stood at 1.11.

For `NCc1ccccc1CC(=O)NC1C(=O)N2C(C(=O)O)=C(CSc3nnnn3CC(=O)O)CSC12` (configuration not stated), the red/green cell ratio (normalised) was 0.82 (inactive). This compound displayed a normalised cell number under setting [1] of 1.19. The compound further yielded a normalised cell number under setting [2] of 0.98.

`O=c1c(-c2ccc(O)cc2)coc2c(C3O[C@H](CO)[C@@H](O)[C@H](O)[C@H]3O)c(O)ccc12` (some centres not stated): the red/green cell ratio (normalised) was 1 (inactive). This compound also returned a normalised cell number under setting [1] of 1.12. Under setting [2], this compound yielded a normalised cell number of 1.13.

Consider `C=C[C@](C)(O)CC[C@@H]1[C@@]2(C)CCCC(C)(C)[C@@H]2CC[C@]1(C)O`, for which the red/green cell ratio (normalised) was 1.05 (inactive). In addition, the normalised cell number under setting [1] came out at 1.16. The compound also registered a normalised cell number under setting [2] of 1.21.

Consider `C=C1C(=O)OC(C(=O)OC)C1CCCCCCCC(C)O` (configuration not stated), for which the red/green cell ratio (normalised) is 1.07 (inactive). The compound further showed a normalised cell number under setting [1] of 1.11. Under setting [2], this compound registered a normalised cell number of 1.18.

For `COc1cc(OC)c2c(O)c(C(C)=O)c(C)cc2c1`, the red/green cell ratio (normalised) is 1.01 (inactive). Also, the normalised cell number under setting [1] came to 1.08. Under setting [2], this compound gave a normalised cell number of 1.09.

In the case of `Cc1ccc(S[C@H]2OC(COCc3ccccc3)C(O)[C@@H]3OC(=O)N[C@H]23)cc1` (some centres not stated), the red/green cell ratio (normalised) is 1.07 (inactive). The compound further came in with a normalised cell number under setting [1] of 0.9. Under setting [2], this compound came in with a normalised cell number of 0.96.

As for `Nc1nc2c(c(=O)[nH]1)NC(CNc1ccc(C(=O)NC(CCC(=O)O)C(=O)O)cc1)=CN2` (configuration not stated), the red/green cell ratio (normalised) is 0.83 (inactive). Moreover, the normalised cell number under setting [1] is 1.19. The compound also returned a normalised cell number under setting [2] of 0.99.

For the compound `COC(=O)c1cc(Br)ccc1Cl`, the red/green cell ratio (normalised) was 1.04 (inactive). This compound also gave a normalised cell number under setting [1] of 1.12. This compound also gave a normalised cell number under setting [2] of 1.17.

On to `CC(C)C1=CC2=CCC3[C@](C)(CCC[C@]3(C)C(=O)O)C2CC1` (some centres not stated), for which the red/green cell ratio (normalised) is 1.12 (inactive). Under setting [1], this compound gave a normalised cell number of 0.92. The same compound returned a normalised cell number under setting [2] of 1.03.

For `CC1CC(=O)c2c(cc3c(-c4c(O)cc(O)c5c(O)c6c(cc45)OC(C)CC6=O)c(O)cc(O)c3c2O)O1` (configuration not stated), the red/green cell ratio (normalised) was 0.92 (inactive). The normalised cell number under setting [1] came out at 1.06. Further, the normalised cell number under setting [2] came out at 0.98.

As for `CN[C@H]1[C@@H](O[C@@H]2[C@@H](O[C@@H]3[C@@H](O)[C@H](O)[C@@H](N=C(N)N)[C@H](O)[C@H]3N=C(N)N)O[C@H](C)[C@@]2(O)CO)O[C@H](CO)[C@@H](O)[C@@H]1O`, the red/green cell ratio (normalised) was 0.84 (inactive). Besides, the normalised cell number under setting [1] is 1.23. Also, the normalised cell number under setting [2] is 1.03.
